# The panel holds about 83,000 compounds, 20% with a hit somewhere; the sample as a whole holds those more often.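 Single-dose data. Exposure time 48 hours. Values below 10 considered active.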 Activity calls are given as the source filed them.
# Test system: HL-60(TB) leukemia
# Assay: NCI-60 one-dose screen, 48 h (100 = growth as untreated, 0 = no growth, -100 = all killed)
# Conditions: 10 µM unless noted
row,SMILES,growth
1,Fc1cc(-c2nnc3sc(-c4ccc(Cl)cc4)nn23)c(Cl)cc1Cl,26.9% (inactive)
2,COc1cc(/C=C/C(=O)c2ccc(Nc3ncnc4ccccc34)cc2)cc(OC)c1,55.5% (inactive)
3,CC(=O)[C@@]1(O)CC[C@H]2[C@@H]3CC[C@@H]4CC(=O)CC[C@]4(C)[C@H]3[C@@H](O)C[C@@]21C,102% (inactive)
4,CCC(C)N(CCNc1cc(OC)cc2cccnc12)CCC(C)C (stereo not given),81% (inactive)
5,NC(=O)N/N=C/c1ccc(Br)o1,95.8% (inactive)
6,CSc1ccc(-c2n[nH]nc2-c2cc3ccccc3s2)cc1,38% (inactive)
7,COc1cc(CCC[P+](c2ccccc2)(c2ccccc2)c2ccccc2)c(OC)c2c1OCO2,13.6% (inactive)
8,Fc1ccc(C2CC(c3cccc(Nc4ccncc4)c3)=NN2c2cc(Cl)cc(Cl)c2)cc1 (stereo not given),-13.2% (active)
9,CCCCOC(=O)c1ccc(NC(=O)CCl)cc1,25.3% (inactive)
10,CCN1CCN(Cc2ccc(-c3cc4c(N[C@H](C)c5ccccc5)ncnc4[nH]3)cc2)CC1,14.5% (inactive)
11,N#Cc1c(-c2cccc([N+](=O)[O-])c2)cc(-c2ccc(Nc3nc(Nc4ccc(F)cc4)nc(Nc4ccc(F)cc4)n3)cc2)nc1N,28.1% (inactive)
12,COc1ccc(Nc2ncccc2C(=O)NCc2cn(Cc3cc(OC)cc(OC)c3)nn2)cc1,91.6% (inactive)
13,Clc1ccc2c(NCCCn3cnc4c(N5CCCC5)nc(Cl)nc43)ccnc2c1,81.6% (inactive)
14,O=c1ccc2cc3ccccc3cc2[nH]1,67.7% (inactive)
15,CCCCNC(=O)NS(=O)(=O)Cc1ccccc1,88.1% (inactive)
16,NC(CC(N)C(=O)O)C(=O)O (stereo not given),110% (inactive)
17,NCCCNc1nc2ccccc2c2c(=O)c3cc(F)cc(Cl)c3sc12,75.5% (inactive)
18,CCOc1ccc(-c2cc(C3(S(=O)(=O)c4ccc(C)cc4)CC=CC3)on2)cc1,75.1% (inactive)
19,CCOC(=O)c1cc(C(=O)c2cc(OC)c(OC)c(OC)c2)n2ccccc12,-24.6% (active)
20,COc1ccc([C@@H]2[C@@H](Cl)C(=O)N2c2cc(OC)c(OC)c(OC)c2)cc1C,-30.3% (active)

row,SMILES,growth
1,C[C@@H]1CC[C@@H]2[C@@H]1[C@H](OC(=O)/C=C/c1ccccc1)[C@]1(c3ccccc3)C[C@@H](OC(=O)CO)[C@@]2(C)O1,105% (inactive)
2,CCOCC(=O)C(C#N)c1ccc(Cl)c(Cl)c1 (stereo not given),102% (inactive)
3,COc1cc(F)c(/C=C/c2cc(/C=C/c3cc(OC)c(OC)cc3F)on2)cc1OC,85.2% (inactive)
4,CCOC(=O)c1cnn2c(-c3ccc(Cl)cc3)nc(NCc3ccccc3)nc12,82.7% (inactive)
5,Cc1ccc(S(=O)(=O)Nc2ccc(-c3cc(-c4cccc(F)c4)c(C#N)c(=O)[nH]3)cc2)cc1,87% (inactive)
6,O=C(Nc1cccc(Cl)c1)Nc1cc2ncncc2cc1OCc1cccc(F)c1,7.49% (active)
7,CCN1CCN(c2nc3ccccc3c3c(=O)c4cc(F)ccc4sc23)CC1,104% (inactive)
8,COc1ccc(CC(C)=C(c2ccc(OCCN(C)C)cc2)c2ccc(OCCN(C)C)cc2)cc1,41.3% (inactive)
9,CO[C@@H](C)Cn1c(=O)n(C)c2cnc3ccc(-c4cncc(C(C)(C)O)c4)cc3c21,8.97% (active)
10,CN(C)c1ccc2cc(-c3ccccc3F)c(N)nc2c1,5.36% (active)
11,COc1cc(Br)c(OC)cc1Br,109% (inactive)
12,O=C(/C=C\c1ccccc1Cl)c1ccccc1,110% (inactive)
13,O=[N+]([O-])c1ccc(S(=O)(=O)N2CCN(c3ccnc4cc(Cl)ccc34)CC2)c([N+](=O)[O-])c1,75.7% (inactive)
14,Clc1ccc(C2CC(c3cccc(Nc4ccncc4)c3)=NN2c2ccccc2)cc1 (stereo not given),-38.6% (active)
15,COc1ccc(-c2nc3sc(C4CC4)nn3c2/C=C2/C(=O)Nc3ccc(OC)cc32)cc1,97% (inactive)
16,O=C1c2cc3c(cc2-c2c1c1cc(F)c(F)cc1c(=O)n2C[C@H](O)CO)OCO3,-16.4% (active)
17,O=C1c2cccc3cccc(c23)C(=O)N1C/C=C/c1ccc2c3c(cccc13)C(=O)N(CCO)C2=O,94.2% (inactive)
18,Cc1cccc(NCc2cn(-c3ccc(C(=O)O)cc3)nc2-c2ccc(C(=O)O)cc2)n1,101% (inactive)
19,C=C(C)COc1ccc(C(C)(C)C)cc1,104% (inactive)
20,COc1ccc(NC(=O)Nc2ccc(-c3ccc(OC)c(OC)c3)nc2C)cc1,85.7% (inactive)

# Reference: PubChem BioAssay (NCI)
